# The campaign covered roughly 50,000 compounds. About 800 (1.6%) showed an effect of 50% or more. Many of the other results were omitted from the sample, so strong results are more common in it than they were.
# Target: Bcl-2-like protein 10 (Homo sapiens) (UniProt Q9HD36)
# Test: TR3 peptide-Bcl-B binding displacers, biochemical primary FP assay, phenotype converters (AID 1240);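 note: 0% = Bcl-B with tracer peptide and DMSO and 100% = tracer peptide lacking Bcl-B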
# Settings: GST-Bcl-B / FITC-TR3 peptide fluorescence polarization; stronger effect = higher value; compound at 3.75 mg/L
# Sequence of Bcl-2-like protein 10 (Homo sapiens) (Q9HD36 whole entry, looked up): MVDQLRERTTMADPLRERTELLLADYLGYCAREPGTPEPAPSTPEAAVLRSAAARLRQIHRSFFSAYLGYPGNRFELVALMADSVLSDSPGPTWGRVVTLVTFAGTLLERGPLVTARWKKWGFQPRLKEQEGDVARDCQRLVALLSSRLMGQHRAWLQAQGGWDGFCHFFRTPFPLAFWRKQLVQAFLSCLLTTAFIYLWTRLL
row,Structure (SMILES),displacement
1,O=C(/C=C/c1ccc(-c2ccccc2Cl)o1)c1ccc(F)cc1,6.5%
2,CCn1nnnc1-c1ccc(OC)c(S(=O)(=O)Nc2ccc(F)cc2)c1,6.1%
3,CCOC(=O)C1=C(C)N=c2s/c(=C\C=C\c3ccco3)c(=O)n2C1c1ccc(OC)cc1 (centres undefined),63.9%
4,O=c1[nH]c(=O)n(Cc2ccc(F)cc2)c(O)c1/C=C1\C=Nc2ccccc21,51.3%
5,COc1ccc(C2=C/C(=C\c3ccc(OC(C)=O)c(OC)c3)C(=O)O2)cc1,39.4%
6,Cc1ccccc1C(=O)Nc1cccc(NC(=O)c2ccc(-c3ccc(Br)cc3)o2)c1,21.4%
7,CCCCOc1ccc(NC(=O)CSc2nnc(N)s2)cc1,-16.9%
8,CCCCNC(=O)/C(=C/c1ccc(C)o1)NC(=O)c1ccccc1,13.1%
9,Nc1n[nH]c(N)c1N=Nc1cccc(C(F)(F)F)c1,-2.4%
10,CSc1ccc(-c2ncnn2-c2cccc(Cl)c2)cc1,-4.7%
11,Cc1nc(C)c(/C(O)=C/c2nc3ccccc3oc2=O)s1,-1.1%
12,O=C(Nc1cc(Cl)cc(Cl)c1)c1ccc(-c2ccc([N+](=O)[O-])cc2)o1,5.1%
13,CCOC(=O)C1=C(O)/C(=C/c2cc(OC)c(OC)c(OC)c2)SC1=Nc1ccc(C)cc1,-5.5%
14,COc1cc(/C=C2\SC(=S)N(CC(C)C)C2=O)ccc1O,91.5%
15,O=C(Nc1ccc2oc(-c3ccncc3)nc2c1)c1ccncc1,28.9%
16,Cc1ccc(C=C2C(=O)c3ccccc3C2=O)o1,10.9%
17,O=C1c2ccccc2-c2onc3c(N4CCN(c5ccccc5)CC4)ccc1c23,-8.2%

row,Structure (SMILES),displacement
1,CC(=O)Nc1ccc(NC(=O)CSc2ccccn2)cc1,-2.6%
2,O=C1NC(=S)S/C1=C\c1cn(CCOc2ccccc2F)c2ccccc12,-62.3%
3,CN(C)/C=C1\N=C(c2cccc(Br)c2)OC1=O,0.8%
4,CC(=O)n1cc(/C=C2\N=C(c3cccs3)OC2=O)c(-c2ccccc2)n1,-0.1%
5,CCCCc1ccc(-c2csc(/C(C#N)=C/c3ccc(O)c(OC)c3)n2)cc1,2.4%
6,CC(=O)CC(c1ccccc1)S(=O)(=O)c1ccccc1C (centres undefined),0.2%
7,CC(=O)NCCN=Cc1c(O)[nH]c2ccccc12,14%
8,CC(=O)Oc1ccc(C(=O)N2c3ccccc3Sc3ccccc32)cc1,-7.2%
9,N#C/C(=C/c1ccc(-c2ccc3c(c2)C(=O)NC3=O)o1)C(N)=O,140%
10,CCOC(=O)c1c(-c2ccccc2)oc2cc(Br)c(OC(=O)c3ccco3)cc12,8.8%
11,O=C1CC(Nc2ccc(F)cc2)C(=O)N1c1ccccc1C(F)(F)F (centres undefined),1.1%
12,O=c1oc2ccccc2cc1-c1nn(-c2ccccc2)cc1/C=N/O,53%
13,O=C(O)C(Cc1ccccc1)N1C(=O)/C(=C/c2ccc(O)cc2)SC1=S (centres undefined),-23.7%
14,CCC1=NN2C(=N)/C(=C/c3ccc(-c4ccc([N+](=O)[O-])cc4Cl)o3)C(=O)N=C2S1,15.1%
15,O=c1c2ccccc2nc(/C=C/c2ccc([N+](=O)[O-])cc2)n1Cc1ccccc1,118%
16,O=C1S/C(=C\c2ccc(Br)o2)C(=O)N1c1ccc(Cl)cc1,88.9%
17,COc1ccc(Cl)cc1N(CC(=O)NCC(C)C)S(=O)(=O)c1ccc(C)c([N+](=O)[O-])c1,16.7%
